WRN helicase inh: inhibitors of human WRN helicase; AID 651768; WRN helicase unwinding, fluorescent forked duplex, kinetic; Q14191; Potency, µM (top dose mostly 114 µM), inactives show at the highest dose activity change, negative = inhibition, hits mostly inhibitors; 0.46% of 360,000 active; further: on the % scale 0 is the no-effect control and ±100 the full control effect; nearly all actives have a fitted effect of over 55% in size
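Fluorescence dequenching readout, ex 525 nm/em 598 nm, kinetic mode: forked duplex DNA (100 nM final) with adjacent fluorophore and quencher unwound by WRN (20 nM final) with 2 mM ATP. Compound preincubation 15 min, room temperature.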
POLI inh: blocks human DNA polymerase iota activity. 1% of 390,000 active. Q9UNA4. Pol iota fluorescent replication assay, 10 min. Potency, µM (titrated, usually from 115 µM), without a hit: at the top dose activity, negative = inhibition, actives largely listed as inhibitors
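Pol iota at 10 nM preincubated 15 min with compounds at room temperature; reaction started with fluorescent substrate, 50 nM final. Fluorescence read kinetically at 0 and 10 min; buffer-only wells as negative control.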
FEN1 inh: human FEN1 inhibition; P39748; Recombinant FEN1 flap cleavage, fluorescence, 15 min; Potency, µM (highest dose often 114 µM), inactives show at the top dose activity change, negative = inhibition, usual class: inhibitors; 0.35% of 390,000 active; AID 588795; further: on the % scale 0 is the no-effect control and ±100 the full control effect; nearly all actives have a fitted effect of over 65% in size
Target sequence (P39748 whole entry, looked up): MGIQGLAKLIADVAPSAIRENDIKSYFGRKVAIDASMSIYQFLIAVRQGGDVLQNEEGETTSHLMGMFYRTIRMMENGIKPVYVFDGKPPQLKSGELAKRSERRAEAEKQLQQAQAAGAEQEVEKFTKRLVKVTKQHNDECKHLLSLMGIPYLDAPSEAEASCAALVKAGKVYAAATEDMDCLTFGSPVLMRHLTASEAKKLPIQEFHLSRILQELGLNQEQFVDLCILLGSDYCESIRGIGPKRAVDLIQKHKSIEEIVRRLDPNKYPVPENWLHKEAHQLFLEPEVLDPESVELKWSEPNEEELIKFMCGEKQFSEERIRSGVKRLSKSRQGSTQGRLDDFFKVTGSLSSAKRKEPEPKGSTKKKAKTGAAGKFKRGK
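FEN1 at 10 nM preincubated with compounds 15 min at room temperature, then flap DNA substrate added at 50 nM final. Signal read at 0 and 15 min; concentration-response fitted with four-parameter Hill equation.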
Pol beta inh: DNA polymerase beta (human) inhibition. P06746. Pol beta primer extension/strand displacement, fluorescence kinetic. Potency, µM (doses to about 114 µM), without a hit: at the top dose activity change, negative = inhibition, hits mostly inhibitors. 1.3% of 340,000 active; further: on the % scale 0 is the no-effect control and ±100 the full control effect
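Curves were derived by four-parameter Hill fits of normalized qHTS data. The kinetic fluorescent primer-extension read was taken at 0 and 10 min after 50 nM substrate, following a 15 min room-temperature preincubation of 10 nM enzyme with compounds.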
Pol kappa inh: blocks human DNA polymerase kappa activity; Q9UBT6; purified Pol kappa, fluorescent DNA synthesis assay, 10 min; Potency, µM (series often up to 107 µM), inactives show top-dose activity, negative = inhibition, most hits filed as inhibitors; 0.53% of 400,000 active; AID 588579; further: on the % scale 0 is the no-effect control and ±100 the full control effect
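Pol kappa 10 nM + cpd, 15 min RT; start w/ substrate 50 nM final; fluorescence kinetic read, 0 and 10 min. Neg ctrl: buffer, no enzyme.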
POLH inh: DNA polymerase eta (human) inhibition. Q9Y253. Potency, µM (top dose mostly 114 µM), without a hit: at the top dose activity change, negative = inhibition, actives largely listed as inhibitors. AID 588591. recombinant Pol eta, fluorescent DNA replication assay. 1.2% of 390,000 active; further: on the % scale 0 is the no-effect control and ±100 the full control effect
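Pol eta (10 nM) was preincubated with compounds for 15 min at room temperature, after which fluorescent replication substrate (50 nM final) was added to start the reaction. Fluorescence was read kinetically at 0 and 10 min.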
An asterisk follows results filed as active; [ ] = remark or other dose. Compounds with a hit are over-represented: about 2.4% of the library has one in this group of screens. The call rests on the fitted dose curve; in most records, active means well fitted curve in the direction sought with a large enough effect; inconclusive means small, poorly fitted or top-dose-only effect, or another doubt; inactive means no such curve, though single readings can be large; an effect the other way counts as inactive or inconclusive. Potency means the concentration at half of the fitted maximal effect.

For CCN(CC)c1ccc(C=C2C(=O)OC3(CCCC3)OC2=O)cc1 the results were WRN helicase inh 50µM*, POLI inh -4%, FEN1 inh -10%, Pol beta inh -1%, Pol kappa inh -9% and POLH inh 1%.
Screening Cc1c(NC(=O)Cc2cccs2)cccc1[N+](=O)[O-] returned WRN helicase inh -15%, POLI inh 24%, FEN1 inh 4%, Pol beta inh 35µM*, Pol kappa inh -13% and POLH inh inconclusive.
O=C(Nc1ccc(F)cc1)Nc1ccc2snnc2c1 was read as POLI inh 8%, FEN1 inh -5%, Pol beta inh 9%, Pol kappa inh -8% and POLH inh -14%.
`O=C(N/N=C/C=C/c1cccc([N+](=O)[O-])c1)C(O)c1ccccc1` (stereo not given) gave WRN helicase inh -18%, POLI inh -13%, FEN1 inh 7%, Pol beta inh 38%, Pol kappa inh -21% and POLH inh 2%.
Screening CCN(CC)CCn1nc2c3c(cccc3c1=O)-c1ccccc1-2 returned WRN helicase inh -1%[11.6 µM], POLI inh inconclusive, FEN1 inh inconclusive, Pol beta inh 10µM*, Pol kappa inh -64% and POLH inh -10%.
Screening COc1cc2nc(N3CCCN(C)CC3)nc(Nc3ccncc3)c2cc1OC returned POLI inh 20µM*, FEN1 inh 14µM* and Pol kappa inh -18%.
For C=CCn1c(SCC(=O)NC(=O)NCc2ccco2)nc2sc(CC)cc2c1=O the results were WRN helicase inh -20%[11.6 µM], POLI inh 45µM*, FEN1 inh -10%, Pol beta inh 14µM*, Pol kappa inh inconclusive and POLH inh 11µM*.
Screening COc1ccc(OC)c(NC(=O)CCn2c(=S)[nH]c3ccccc3c2=O)c1 returned WRN helicase inh 0%, POLI inh -11%, FEN1 inh -3%, Pol beta inh 7%, Pol kappa inh 6% and POLH inh -6%.
`CN1CC[C@H](c2c(O)cc(O)c3c(=O)cc(-c4ccccc4Cl)oc23)[C@@H](O)C1` gave POLI inh inconclusive, FEN1 inh -23% and Pol kappa inh -21%.
Cc1ccccc1OCC(=O)OCC(=O)Nc1ccc2c(c1)OCCO2 was read as WRN helicase inh -3%, POLI inh 13µM*, FEN1 inh 0%, Pol kappa inh -4% and POLH inh -3%.
`COc1ccc(-c2cc(-c3ccco3)[nH]c(=O)c2C#N)cc1OC` gave WRN helicase inh -8%, POLI inh 10µM*, FEN1 inh inconclusive, Pol beta inh inconclusive, Pol kappa inh 79µM* and POLH inh 56µM*.
N#C/C(=C\c1ccc(N2CCCCC2)o1)C(=O)Nc1cccc(Br)c1 was read as WRN helicase inh 89µM*, POLI inh inconclusive, FEN1 inh inconclusive, Pol beta inh -24%, Pol kappa inh -3% and POLH inh inconclusive.
NC(=O)[C@@H]1CCCNc2c(I)cc([N+](=O)[O-])cc2C(=O)N[C@@H](CCC(=O)O)C(=O)N[C@@H](CO)C(=O)N1 was read as WRN helicase inh -5%, POLI inh 5%, FEN1 inh -3%, Pol beta inh 5%, Pol kappa inh 9% and POLH inh -3%.
`CCOC(=O)c1cnn2c(N)c(C#N)nnc12` gave WRN helicase inh -13%, POLI inh 89µM*, FEN1 inh -6%, Pol beta inh 4%, Pol kappa inh -8% and POLH inh inconclusive.
Screening Cc1ccc(-n2c(O)c(C=NC3CCS(=O)(=O)C3)c3ccccc3c2=O)cc1C (stereo not given) returned WRN helicase inh -12%, POLI inh -5%, FEN1 inh 0%, Pol beta inh 0%, Pol kappa inh -9% and POLH inh 6%.
For COC(=O)C(C)Oc1ccc2c(c1)O/C(=C\c1ccco1)C2=O (stereo not given) the results were WRN helicase inh -18%, POLI inh 45µM*, FEN1 inh -8%, Pol beta inh inconclusive, Pol kappa inh inconclusive and POLH inh 45µM*.
`O=C(Nc1ccc(Br)cn1)c1coc(=O)c(Br)c1` gave WRN helicase inh -24%, POLI inh 40µM*, FEN1 inh -3%, Pol beta inh inconclusive, Pol kappa inh inconclusive and POLH inh 45µM*.
For CCN(CC)c1ccc(-c2nnc(SCC(=O)NCc3ccco3)n2C)cc1 the results were POLI inh -3%, FEN1 inh -1% and Pol kappa inh 5%.
C[n+]1ccnc2ccccc21 was read as POLI inh -14%, FEN1 inh 10% and Pol kappa inh 2%.
Screening O=C1c2ccccc2C(=O)c2c1cccc2N1CCCC1 returned WRN helicase inh inconclusive, POLI inh inconclusive, FEN1 inh inconclusive, Pol beta inh 0%, Pol kappa inh -20% and POLH inh -20%.
`CCOC(=O)c1nn(-c2ccc(OCC)cc2)c(C)c1C(C)=O` gave WRN helicase inh -5%[11.6 µM], POLI inh 27%, FEN1 inh 5%, Pol beta inh 14%, Pol kappa inh -4% and POLH inh 89µM*.
Screening COc1ccc(NC(=O)C2(c3cccs3)CCOCC2)cc1Cl returned POLI inh 34%, FEN1 inh 4%, Pol beta inh -1%, Pol kappa inh 1%[60.1 µM] and POLH inh -17%.
Screening Cc1ccccc1OCCSc1nnc(-c2ccc([N+](=O)[O-])cc2)o1 returned POLI inh 43%, FEN1 inh 4%, Pol beta inh -26% and Pol kappa inh 10%.
`CSC1=NSC2=NC(=O)/C(=C/c3coc4ccc(O)cc4c3=O)C(=N)N12` gave WRN helicase inh 45µM*, POLI inh inconclusive, FEN1 inh 45µM*, Pol beta inh 25µM*, Pol kappa inh 40µM* and POLH inh 3.2µM*.
Screening COc1ccc(OC)c(N=c2ssnc2Cl)c1 returned WRN helicase inh 56µM*, POLI inh inconclusive, FEN1 inh -3%, Pol beta inh 1%, Pol kappa inh -10% and POLH inh -10%.
Cc1ccccc1C(=O)N/N=C/c1ccc([N+](=O)[O-])s1 was read as WRN helicase inh -12%[57.1 µM], POLI inh inconclusive, FEN1 inh -7%, Pol beta inh -2%, Pol kappa inh -6% and POLH inh -6%.

High-throughput results as filed in PubChem BioAssay.
